In PubChem BioAssay:

Test: COS7 lysate on small-molecule microarray, probe aHis, 635 nm (AID 1123);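 also: z-score combines 667nm fluorescence intensity with signal-to-noise per printed compound spot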
Conditions: COS7 cell lysate, fluorescence, higher = more signal

SMILES | composite z-score
Cn1c(=O)n2n(c1=O)[C@H]1[C@H](O)[C@@H]3O[C@@H]3C(=O)[C@H]1CC2 | -0.0596
O=C1C[C@@H](O)[C@@H](O)[C@@H]2[C@@H]3C(=O)N(C[C@@H]4CCCO4)C(=O)[C@@H]3CC[C@@H]12 | 0.725
COc1ccc(O[C@H]2C=C[C@@H](c3ccccc3)O[C@@H]2CON=C2[C@H]3CCn4c(=O)n(-c5ccccc5)c(=O)n4[C@H]3[C@H](O)[C@@H]3O[C@H]23)cc1 | 0.455

Test: probe aLAP1 signal on lysate-treated microarray – cell lysate, small-molecule microarray, COS7 lysate, primary screen (AID 1124);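 also: lysate comes from COS7 cells expressing LAP1 and is applied at 0.3 µg/mL; score merges spot fluorescence near 667 nm with signal-to-noise over triplicate slides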
Conditions: probe aLAP1, fluorescence, higher = more signal

SMILES | composite z-score
CC(C)CCN1CCc2nc(COc3ccccc3)c3c(c2C1)CO[C@@H](C)C3 | 0.378
O=C(NN=C1C[C@@H](O)[C@@H](O)[C@@H]2[C@@H]3C(=O)N(Cc4ccccc4)C(=O)[C@@H]3CC[C@@H]12)OCc1ccccc1 | -0.169
CO[C@@H]1COC(=O)[C@@H](C)COC(=O)[C@@H](C)NC(=O)CC=C[C@@H]1C | 0.262
CO[C@@H]1COC(=O)CC=C[C@@H](C)[C@@H]2C=C[C@H](O)[C@@H](COC(=O)CC=C[C@H]1C)O2 | 0.146
COC(=O)[C@@H]1CC[C@H](C)[C@@H](c2ccc(C)cc2)N1C(=O)c1ccc(C=NO[C@H](C)c2cn([C@H](CO)Cc3ccccc3)nn2)cc1 | 0.452
CCC=CCCC(OC(=O)c1ccc(Br)cc1)C1=CCCCC1=O (centres undefined) | 0.0079
CO[C@H]1COC(=O)[C@@H](C)COC(=O)[C@H](COCc2ccccc2)NC(=O)CC=C[C@H]1C | -0.81
CCOC(=O)CCN1C(=O)[C@H]2[C@H]3[C@H](O)[C@H](O)CC(=NOCC(C)C)[C@H]3CC[C@H]2C1=O | 0.528
C#CCCCON=C1C[C@@H](O)[C@@H](O)[C@@H]2[C@@H]3C(=O)N(CC)C(=O)[C@@H]3CC[C@@H]12 | -0.0523
CON=C1[C@H]2CCn3c(=O)n(-c4ccccc4)c(=O)n3[C@H]2[C@H](O)[C@@H]2O[C@H]12 | 0.0879
CC(C)=CCCC(C)=CCON=C1C[C@@H](O)[C@@H](O)[C@@H]2[C@@H]3C(=O)N(C(C)(C)C)C(=O)[C@@H]3CC[C@@H]12 | -0.0115
CC(C)(C)N1C(=O)[C@H]2[C@H]3[C@H](O)[C@H](O)CC(=O)[C@@H]3CC[C@H]2C1=O | 0.102
CC(=O)OC[C@H]1O[C@H](CC=NO[C@H](C)c2cn([C@H](CO)Cc3ccccc3)nn2)C=C[C@@H]1OC(C)=O | 0.0588
C=Cc1ccc([C@H]2N[C@H](C(=O)O)CC[C@@H]2C)cc1 | 0.723
O=C(C=Cc1ccc2c(c1)OCO2)c1ccc(F)cc1 | 0.134
C[C@@H]1CC[C@H]2C(=O)O[C@@H](Cc3ccccc3)CN2[C@H]1c1ccc(Br)cc1 | 0.912
C=CC1=C[C@H](O)[C@@H]2O[C@@H]2C12OCCCO2 | -0.115
CCN1C(=O)[C@H]2[C@H]3[C@H](O)[C@H](O)CC(=NO[C@@H](C)c4cn([C@H](CO)Cc5ccccc5)nn4)[C@@H]3CC[C@H]2C1=O | 0.547

SMILES | composite z-score
CCOC(=O)[C@H](Cc1ccccc1)NC(=O)CCC1CC(OC(=O)NCc2ccc3c(c2)OCO3)CC2(CCCC(COC(=O)NCCC(C)C)O2)O1 (some centres undefined) | -0.133
O=C1[C@H]2[C@H]3[C@H](O)[C@H](O)CC(=NOC[C@@H](O)COCc4ccco4)[C@H]3CC[C@H]2C(=O)N1C[C@@H]1CCCO1 | -0.353
CC(C)=NO[C@H](C)c1cn([C@H](CO)Cc2ccccc2)nn1 | -0.536
O=C1CCCC=C1C(O)CCCCBr (centres undefined) | -0.101
COC(=O)CC=C[C@@H](C)[C@@H](C=NOC[C@@H](O)[C@H]1O[C@@H]2OC(C)(C)O[C@@H]2[C@H]1O)NS(=O)(=O)c1ccc(C)cc1 | -0.372
CCOC(=O)[C@H](Cc1ccccc1)NC(=O)CCC1CC(OC(=O)NCCc2ccc(F)cc2)CC2(CCCC(COC(=O)NCc3ccccc3)O2)O1 (some centres undefined) | -0.106
COC(=O)CC=C[C@@H](C)[C@@H](C=NOC(C)CN1CCCc2nc(C)c(C)cc21)OC (some centres undefined) | -0.201
O=C1CCCC=C1C(O)CCOC(c1ccccc1)(c1ccccc1)c1ccccc1 (centres undefined) | -0.146
C[C@@H]1C=CCC(=O)OC[C@H]2O[C@@H](C=C[C@@H]2O)[C@H](C)C=CCC(=O)OC1 | -0.307
CO[C@@H]1C=CCC(=O)N[C@@H](C)C(=O)OC[C@@H](OC)[C@H](C)CCCC(=O)OC[C@H]1C | 0.173
Cc1ccc(S(=O)(=O)OC[C@H]2CN3[C@H](c4ccc(Br)cc4)[C@@H](C)CC[C@H]3C(=O)O2)cc1 | 0.0759
CC(C)=CCCC(C)=CCON=C1C[C@@H](O)[C@@H](O)[C@@H]2[C@@H]3C(=O)N(C4CCCCC4)C(=O)[C@@H]3CC[C@@H]12 | 0.0694
O=C1C=C[C@@H](O)[C@@H]2[C@@H]3C(=O)N(C[C@@H]4CCCO4)C(=O)[C@@H]3CC[C@@H]12 | 0.421
CCOC(=O)[C@H](CC(C)C)NC(=O)CCC1CC(OC(=O)NCc2cccc3ccccc23)CC2(CCCC(COC(=O)NCCCN3CCCC3=O)O2)O1 (some centres undefined) | -0.0183
Cc1ccc(S(=O)(=O)N[C@H]2COC(=O)CC=C[C@@H](C)COC(=O)CC=C[C@@H]2C)cc1 | -0.209
Cn1c(=O)n2n(c1=O)[C@H]1[C@H](O)[C@@H]3O[C@@H]3C(=O)[C@H]1CC2 | 0.0837
O=C1C[C@@H](O)[C@@H](O)[C@@H]2[C@@H]3C(=O)N(C[C@@H]4CCCO4)C(=O)[C@@H]3CC[C@@H]12 | 0.181
COc1ccc(O[C@H]2C=C[C@@H](c3ccccc3)O[C@@H]2CON=C2[C@H]3CCn4c(=O)n(-c5ccccc5)c(=O)n4[C@H]3[C@H](O)[C@@H]3O[C@H]23)cc1 | 0.244
